Screening results as filed in PubChem BioAssay.
Hits are enriched below; roughly 2.3% of the tested compounds scored in any of these assays.
FBPA coupling cs: qHTS Assay for Inhibitors of Fructose-1,6-bisphosphate Aldolase from Giardia Lamblia: Coupling assay counterscreen | AID 2472, 2010 | coupling enzyme system counterscreen, AmpLite Red fluorescence | activity change, negative = inhibition, % at 58.2 µM, hits read low | actives 0.67% (n = 290,000); in the data active = activity change below about -30%
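Coupling enzymes only (glyceraldehyde-3-phosphate) + compound, at 57.5 uM final, 10 min RT; add substrate/coupling/AmpLite Red mix, 20 min RT; fluorescence ex 525/em 598 nm. Actives flag coupling-system interference.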
Tau fluor cs: Counterscreen qHTS for Inhibitors of Tau Fibril Formation, Fluorescence Polarization. tau K18 P301L Alexa594 fluorescence, heparin fibrillization. Potency, µM (doses to about 57.7 µM), for inactives: at the top dose activity change, negative = decrease. actives 0.93% (n = 280,000). AID 1463, 2008; also: potency is read from the fitted curve at half-maximal effect; nearly all actives have a fitted effect of over 55% in size
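Human tau K18 P301L (15 uM unlabeled, 0.24 uM Alexa 594-labeled) in 100 mM sodium acetate pH 7 with 20 uM heparin, 6 hr at 37 C. ThT 30 uM added, 1 hr ambient; Alexa 594 FP and total fluorescence read at 555/632 nm.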
Tau fibril ThT: qHTS for Inhibitors of Tau Fibril Formation, Thioflavin T Binding | Microtubule-associated protein tau (Homo sapiens), P10636 | recombinant tau K18 P301L, heparin-induced fibrillization, ThT fluorescence | Potency, µM (top dose mostly 57.4 µM), for inactives: at the highest dose activity, negative = inhibition, most hits filed as inhibitors | actives 2.1% (n = 270,000) | AID 1460, 2008; also: potency is read from the fitted curve at half-maximal effect; nearly all actives have a fitted effect of over 55% in size
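ThT emission at 510 nm, taken 1 hr after adding 30 uM dye, quantifies aggregates formed when 20 uM heparin acts on human tau K18 P301L for 6 hr at 37 C.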
USP1-UAF1 inh: Inhibitors of USP1/UAF1: Primary Screen; AID 743255, 2014; Potency, µM (top dose mostly 57.1 µM), inactives show top-dose activity change, negative = inhibition, actives largely listed as inhibitors; recombinant USP1/UAF1, Ub-Rhodamine cleavage fluorescence; actives 0.23% (n = 390,000); Ubiquitin carboxyl-terminal hydrolase 1 (Homo sapiens), O94782; also: potency is read from the fitted curve at half-maximal effect; nearly all actives have a fitted effect of over 60% in size
Target sequence (O94782 whole entry, looked up): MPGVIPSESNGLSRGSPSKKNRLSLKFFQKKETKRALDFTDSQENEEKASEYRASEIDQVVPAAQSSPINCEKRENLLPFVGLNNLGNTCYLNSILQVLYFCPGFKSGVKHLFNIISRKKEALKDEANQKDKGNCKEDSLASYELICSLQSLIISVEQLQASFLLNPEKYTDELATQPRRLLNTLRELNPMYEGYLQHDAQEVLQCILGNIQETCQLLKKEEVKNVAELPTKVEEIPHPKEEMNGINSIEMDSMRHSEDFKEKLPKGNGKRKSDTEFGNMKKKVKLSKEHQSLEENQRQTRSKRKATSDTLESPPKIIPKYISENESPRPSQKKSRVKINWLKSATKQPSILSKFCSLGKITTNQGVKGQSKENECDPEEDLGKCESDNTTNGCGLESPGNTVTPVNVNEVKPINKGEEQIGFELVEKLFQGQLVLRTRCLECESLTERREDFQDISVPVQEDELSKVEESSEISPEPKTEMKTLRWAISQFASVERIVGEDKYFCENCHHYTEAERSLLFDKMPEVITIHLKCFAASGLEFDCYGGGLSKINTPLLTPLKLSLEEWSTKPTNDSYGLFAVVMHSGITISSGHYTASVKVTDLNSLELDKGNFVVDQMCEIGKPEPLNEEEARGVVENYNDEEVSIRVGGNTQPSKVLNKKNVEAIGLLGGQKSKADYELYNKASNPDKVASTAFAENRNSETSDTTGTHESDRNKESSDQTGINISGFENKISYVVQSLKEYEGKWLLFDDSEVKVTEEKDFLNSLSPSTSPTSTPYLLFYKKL
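In this screen, compounds sit with the deubiquitinase complex (1nM) for 15 min at room temperature before Ub-Rho is added at 150nM final. Fluorescence rise is then followed for 6 reads every 60 seconds.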
Tau FP inhib: qHTS for Inhibitors of Tau Fibril Formation, Fluorescence Polarization | Microtubule-associated protein tau (Homo sapiens), P10636 | K18 P301L tau heparin fibrillization, Alexa594 FP, 6 h | Potency, µM (top dose mostly 57.7 µM), without a hit: at the top dose activity, negative = inhibition, hits mostly inhibitors | actives 0.39% (n = 280,000) | AID 1468, 2008; also: potency is read from the fitted curve at half-maximal effect; nearly all actives have a fitted effect of over 55% in size
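Heparin (20 uM) drove fibril formation of recombinant tau K18 P301L, 15 uM unlabeled with 0.24 uM Alexa 594 label, for 6 hr at 37 C in 100 mM sodium acetate pH 7. Fluorescence polarization (555/632 nm) read 1 hr after 30 uM ThT.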
The depositor's hits bear a star; ? = inconclusive; / = no result shown; [ ] = remark or other dose. Unless noted, calls follow the shape of the dose curve; as a rule, active = well fitted curve in the direction sought with a large enough effect; inconclusive = small, poorly fitted or top-dose-only effect, or another doubt; inactive = no such curve, though single readings can be large; an effect the other way counts as inactive or inconclusive. % is scaled to controls: 0 for no effect and ±100 for the full control effect.

SMILES	FBPA coupling cs	Tau fluor cs	Tau fibril ThT	USP1-UAF1 inh	Tau FP inhib
COCc1cc(=O)n2[nH]c(-c3ccsc3-n3c(C)ccc3C)cc2n1	-5	?	22µM*	-24%	?
COc1ccc(CNC(=O)c2cc3c(=O)[nH]c4ccccc4c3n2C)c(OC)c1	/	-14%	?	?	0%
COc1ccc(CCNc2nc(SCc3ccc(F)cc3)nc3ccccc23)cc1OC	/	-16%	-15%	-2%	-11%
COc1cc(NC(=O)c2cccc(C)c2)ccc1NC(=O)c1cc2ccccc2o1	0	/	/	-24%	/
Cc1[nH]nc2c1C(c1ccc(-c3ccc(Cl)cc3)o1)C(C#N)=C(N)O2 (centres undefined)	1	?	10µM*	-25%	-9%
NC(CSSCC(N)C(=O)O)C(=O)O (centres undefined)	-9	/	/	/	/
CCOc1ccc(S(=O)(=O)NCCc2c(C)[nH]c3c(Cl)cccc23)cc1C	/	10µM*[quencher]	-16%	-19%	7%
O=C(NCCc1ccccc1Cl)c1ccc2c(c1)nc1n2CCCCC1	/	1%	?	?	0%
Cc1nn(-c2ccccc2)c(C)c1/C=N\N1CCN(c2ccc(Cl)cc2)CC1	1	?	8.9µM*	-7%	-8%
N#CC1=C(N)C2=CCCC[C@H]2[C@H](c2ccc(Br)cc2)C1(C#N)C#N	-23	?	14µM*	-25%	?
CCc1ccc(CNC(=O)CN(c2ccc(C)cc2)S(=O)(=O)N(C)C)cc1	/	-14%	-7%	-17%	2%
COc1ccc(CCNC(=O)C2=C(C)C(=O)OC23CCCCC3)c(OC)c1OC	/	-1%	0%	-9%	6%
O=C1C(Cl)=C(NCCN2CCCCC2)C(=O)c2ccccc21	-37*	?	10µM*	18µM*	-4%
O=C(O)/C=C/c1cn(-c2ccccc2)nc1-c1ccc(-c2ccc([N+](=O)[O-])cc2)o1	4	?	1.1µM*	1%	-1%
Cc1ccc2nc(CN3CCN(C(=O)Nc4cccc(C)c4C)CC3)oc2c1	/	-7%	-10%	-1%	6%
CCOc1ccc(CCNC(=O)COC(=O)c2cc(S(=O)(=O)N3CCOCC3)ccc2F)cc1OCC	/	/	/	-13%	/
Cc1ccc(C(=O)/C=C\C(=O)c2ccc(C)cc2)cc1	4	-7%	-10%	-4%	-2%
Cc1oc(-c2ccc(C(=O)NCCc3ccc(Cl)cc3)cc2)nc1CSc1ccccc1	/	-2%	1%	-18%	?
COc1cc(OC)c(NC(=O)N2CCc3cc(OC)c(OC)cc3C2CC(=O)O)cc1Cl (centres undefined)	/	4%	-1%	1%	5%
Nc1nonc1C(=O)NCCN=Cc1cc(Cc2ccccc2)cc(Br)c1O	-2	?	28µM*	-27%	?
NC(=O)c1c(NC(NC(=O)c2ccco2)C(=O)c2ccc(Cl)cc2)sc2c1CCCC2 (centres undefined)	-2	?	25µM*	0%	-9%
COc1cc(OC)c(NC(=S)Nc2cccc(C(C)=O)c2)cc1Cl	1	?	?	-9%	0%
Cc1cc(/C=N/NC(N)=S)c(C)n1-c1ccc(Br)cc1	-2	-30%	?	-18%	-3%
COc1ccc(CCn2c(N)c(C(=O)NCc3ccco3)c3nc4ccccc4nc32)cc1OC	-20	?	18µM*	?	32µM*
CCOc1ccccc1NC(=O)CSc1nnc(CCC(=O)Nc2ccccc2F)n1C	/	/	/	-6%	/
SMILES	FBPA coupling cs	Tau fluor cs	Tau fibril ThT	USP1-UAF1 inh	Tau FP inhib
COc1ccc(Nc2ncc(C(=O)Nc3cccc(Cl)c3)c3ccccc23)cc1	/	8.9µM*[quencher]	?	-32%	9%
CC(=O)OCCCNc1cc(Sc2ccc(Cl)cc2)c2nonc2c1[N+](=O)[O-]	-49*	?	8.9µM*	-8%	?
O=C1/C(=C/C=C/c2ccco2)SC(=S)N1c1ccc(O)cc1	1	11µM*[quencher]	4µM*	-16%	?
COc1ccnc(CSC(N)=Nc2ccccc2OC)c1	0	-19%	32µM*	-19%	?
COC(=O)c1ccc(N(CC(=O)NC2CCCC2)C(=O)c2ccc(C)s2)cc1	0	/	/	-20%	/
COc1cccc(NC(=O)Nc2ccncc2)c1	-2	-11%	-6%	-25%	1%
COc1cccc(C2CC(=O)N3CN(C4CCCCC4)CSC3=C2C#N)c1 (centres undefined)	/	-24%	35µM*	?	?
COc1cc(/C=C(\C#N)C(=O)NCCc2ccccc2)cc(OC)c1O	-3	-29%	?	-24%	2%
O=C(Nc1cccc([N+](=O)[O-])c1)Nc1cccs1	-4	20µM*[quencher]	?	-16%	10%
c1cnc2ccc3ncccc3c2c1	-9	-24%	?	-14%	0%
Cc1nc(NCc2ccccc2)c2nc(-c3ccccc3)n(CC3CCN(C)CC3)c2n1	5	-3%	-2%	/	-3%
CCC(Sc1nc(C)cc(C)n1)C(=O)NC1=NN=C(c2ccc(C)cc2)CS1 (centres undefined)	2	-17%	32µM*	?	?
O=C(O)c1ccc(N/N=C/C=C/c2ccccc2[N+](=O)[O-])cc1	-1	-26%	13µM*	?	12%
COc1cc(SC#N)ccc1N=Cc1c(C)[nH]n(-c2ccc(C)cc2C)c1=O	2	-21%	14µM*	-13%	?
Cc1cc(C)c(NC(=O)C(C)n2nnc3sc(-c4ccccc4)cc3c2=O)c(C)c1 (centres undefined)	/	-8%	?	-20%	-15%
CCOC(=O)c1[nH]c(C)c(CCC(=O)Nc2cccc(C(F)(F)F)c2)c1C	/	-24%	-4%	-17%	-1%
CC1=CC(=C(C#N)c2nc3ccccc3s2)C=C(C)N1Cc1ccco1	-1	4µM*[quencher]	-18%	?	?
CCOC(=O)CCCCCCCCCCCCC1C=CCC1 (centres undefined)	4	-8%	-16%	/	-2%
C=CCc1cccc(C2C(C)CCC3C(=O)N4C(CCC(C)C4c4cccc(CC=C)c4)C(=O)N32)c1 (centres undefined)	-2	-12%[11.6 µM]	-13%[11.5 µM]	/	5%[11.6 µM]
O=C(Cn1c(-c2ccccc2)noc1=O)Nc1ccc(N2CCCCCC2)cc1	-6	14µM*[quencher]	-14%	-22%	?
COC(=O)C1=C(C(=O)OC)C(c2ccc(OC)c(OC)c2)c2sc(=O)[nH]c2S1 (centres undefined)	-2	-2%	?	-14%	-9%
O=C(Nc1ccc(N2CCCCC2)c(Cl)c1)c1ccc2c(c1)OCCO2	-12	14µM*[quencher]	?	-19%	12%
